# Test results as given in the supplement of paper PMC12669032.
# Unmarked numbers belong to inactive results.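 How the source made its calls: active = AUC reduced over 20% with Padj below 0.05 in at least 2 of 3 replicates; inactive = otherwise.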
# Tested on: Bacteroides uniformis
# Assay: growth AUC relative to DMSO control (median of replicates) (fraction); higher = more growth (less inhibition), active = hit call of the paper
# Conditions: 20 µM; 24 h
# Summary of the method: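 For each compound at 20 µM (1% DMSO), gut bacterial monocultures seeded at OD600 0.05 grew anaerobically in mGAM at 37 °C in round-bottom 96-well plates. Hourly OD600 readings over 24 h gave growth curves whose minimum OD was set to 0. Area under these curves was normalised to the plate median of solvent-only wells, or to row and column medians on the industrial chemical plate. Values are medians of three biological replicates grown on separate days.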
row,Structure (SMILES),growth AUC
1,C=CCOC(Cn1ccnc1)c1ccc(Cl)cc1Cl.O=S(=O)(O)O (centres undefined),0.977
2,c1ccc(-c2ccccc2)cc1,1.01
3,CCOC(=O)C(SP(=S)(OC)OC)c1ccccc1 (centres undefined),0.929
4,Nc1nc(N)nc(Cl)n1,1.02
5,NC(=O)/N=C1/SCCN1Cc1ccc(Cl)nc1,1.01
6,CON(C)C(=O)Nc1ccc(Br)c(Cl)c1,0.944
7,CC(C)C(C(=O)OC(C#N)c1cccc(Oc2ccccc2)c1)c1ccc(OC(F)F)cc1 (centres undefined),1.01
8,O=[N+]([O-])c1c(Cl)c(Cl)cc(Cl)c1Cl,0.992
9,Clc1ccc(C2(Cn3cncn3)CC(Br)CO2)c(Cl)c1 (centres undefined),0.944
10,CC(C)N1C(=O)N(c2ccccc2)CSC1=NC(C)(C)C,0.981
11,CNC1=C(c2cccc(C(F)(F)F)c2)C(=O)C(c2ccccc2)O1 (centres undefined),0.972
12,CCOP(=S)(OCC)Oc1cc(C)nc(C(C)C)n1,1.02
13,CCOP(=S)(OCC)SCS(=O)(=O)C(C)(C)C,1.01
14,COc1nc(C)nc(NC(=O)NS(=O)(=O)c2ccccc2Cl)n1,1
15,CCOP(=S)(OCC)Oc1cnccn1,0.982
16,O=c1[nH]c2c(c(=O)n1C1CCCCC1)CCC2,0.972
17,COC[C@H](C)N(C(=O)CCl)c1c(C)csc1C,0.981
18,CC(C)N(C(=O)CCl)c1ccccc1,0.96
19,ClC1=C(Cl)C2(Cl)C(CBr)CC1(Cl)C2(Cl)Cl (centres undefined),0.982
20,COC(=O)COc1cc(Cl)c(Cl)cc1Cl,0.966

row,Structure (SMILES),growth AUC
1,COP(=S)(OC)Oc1ccc([N+](=O)[O-])c(C)c1,0.97
2,COC(=O)C(C)N(C(=O)c1ccco1)c1c(C)cccc1C (centres undefined),0.88
3,Cc1ccc(N(SC(F)(Cl)Cl)S(=O)(=O)N(C)C)cc1,1.03
4,CCOC(=O)CC(SP(=O)(OC)OC)C(=O)OCC (centres undefined),0.972
5,COc1cc(OC)nc(NC(=O)NS(=O)(=O)c2ncccc2C(F)(F)F)n1,1.02
6,c1ccc2c(c1)cc1ccc3cccc4ccc2c1c34,0.957
7,CS(=O)(=O)c1cc(C(F)(F)F)ccc1C(=O)c1cnoc1C1CC1,0.994
8,O=C(NC(=O)c1c(F)cccc1F)Nc1ccc(CO/N=C(\c2ccc(Cl)cc2)C2CC2)cc1,0.983
9,CNC(=O)Oc1cc(C)c(S(C)(=O)=O)c(C)c1,0.97
10,O=C(O)c1ccc(=O)[nH]c1,1.01
11,N#Cc1c[nH]cc1-c1cccc(Cl)c1Cl,0.816
12,CCOP(=S)(OCC)SCS(=O)CC (centres undefined),0.994
13,CNC(=O)O/N=C/C(C)(C)S(C)(=O)=O,1.01
14,COc1nc(NC(C)C)nc(NC(C)C)n1,1.02
15,CC(=O)O.CC(=O)O.CC(=O)O.NC(N)=NCCCCCCCCNCCCCCCCCN=C(N)N,0.158 (active)
16,OCC1C(CO)C2(Cl)C(Cl)=C(Cl)C1(Cl)C2(Cl)Cl (centres undefined),0.275 (active)
17,Nc1cc(Cl)cc(C(=O)O)c1Cl,0.958
18,N#Cc1nn(-c2c(Cl)cc(C(F)(F)F)cc2Cl)c(N)c1S(=O)C(F)(F)F (centres undefined),0.895
19,O=[N+]([O-])c1ccccc1,1
